Among all 68,000 compounds or so, about 2,700 (4%) showed an effect of 50% or more. The list comes from a sample in which strong results are over-represented; it also holds similar structures and randomly drawn compounds.
These compounds were tested on Plasmodium berghei (assay: Screen against P. berghei liver stage (PbLuc), transformed with Luciferase, at 2uM). Conditions: tested at 2 uM.
Assay type: functional, HepG2

| Compound | INHIBITION [%] |
| --- | --- |
| O=C(O)c1csc(S(=O)(=O)N2CCCc3cccc(OC(F)F)c32)c1 | -58.31 |
| CC(C)Oc1ncnc2c1CCN(c1cc(C(F)(F)F)ncn1)CC2 | 20.86 |
| C=C(C)COc1cccc(CN(CC)Cc2noc(C)n2)c1 | 36.28 |
| CCC(C)Oc1cc(C(=O)Nc2nc(C)ns2)ccn1 (centres undefined) | 52.98 |
| CN1CCN(C(=O)Cc2ccc(S(=O)(=O)C(F)F)cc2)CC1 | 63.39 |
| CN(CCCOc1ccccc1)Cc1nccn1C | -27.01 |
| CCN1CC2(CC1=O)CN(C(=O)c1ccsc1)CCN(C(=O)N(C)C)C2 (centres undefined) | 26.44 |
| CN(CC(=O)Nc1ccccc1)C(=O)CN(C)c1ccc(Cl)cn1 | -35.22 |
| CN(C)CC1(O)CCN(C(=O)c2ccc(-n3cnnc3)cc2Cl)C1 (centres undefined) | 21 |
| Cc1ncc(CN(C)C(=O)Nc2cccc(N3CCNC3=O)c2)s1 | -82.26 |
| Cc1ccc(-c2noc(CN3CCCC(Cn4cncn4)C3)n2)cc1 (centres undefined) | -35.33 |
| COc1ccc(N2CCC(NC(=O)c3ccc(C#N)cc3)CC2)cc1 | 45.62 |
| COC(=O)c1sccc1S(=O)(=O)NCCC(O)c1ccco1 (centres undefined) | 4.89 |
| CNC(=O)C1CCCN(C(=O)OC)C1 (centres undefined) | -0.28 |
| O=C(O)c1sccc1Oc1ccc(NC(=O)C2CC2)cc1 | 19.62 |
| COc1ccc(-c2noc(C3CC(C(C)C)=NO3)n2)cc1 (centres undefined) | 7.37 |
| CC(C)c1cc(NC(CO)CO)n2nccc2n1 | 20.14 |
| Cc1ncsc1CCN(C)Cc1ccc(CO)o1 | 36.28 |
| CCSc1ccc(C(=O)N2CCC3(CCC(=O)N(C)C3)CC2)s1 | -12.89 |
| Cc1ccc(-c2noc(C(O)CC(C)C)n2)nn1 (centres undefined) | -12.08 |
| CC(C)CN1CC[C@H](c2nnc(COc3ccc(F)cc3)o2)C1 | 10.65 |
| Cc1cc(NC(=O)NCC(C(C)C)N2CCOCC2)n(C)n1 (centres undefined) | 11.63 |
| Cn1cccc1CN1CCC2(CCCN(C(=O)c3cnccn3)C2)C1 (centres undefined) | -30.12 |

| Compound | INHIBITION [%] |
| --- | --- |
| O=C(CC1CC1)N1C[C@@H]2CN(c3ccccc3)C(=O)[C@@H]2C1 | 28.2 |
| O=C1C[C@H]2[C@@H](CCN2C(=O)c2cscn2)N1Cc1cccnc1 | -12.98 |
| CN1CC(=O)N(c2cnn(C)c2)CC12CCN(Cc1ccccc1)C2 (centres undefined) | 15.96 |
| COc1cc(C(=O)O)cc(I)c1OCC(=O)NCCc1ccccc1 | 56.69 |
| Cn1cccc1C(=O)NC[C@H]1C[C@@H]2CN(C(=O)c3ccno3)C[C@H]2O1 | 50.32 |
| Cc1nc(CN(C)C(=O)c2ccc(Cn3cnnn3)cc2)cs1 | 21.57 |
| COc1cccc(OCC2CCCN(C(=O)CCCn3cccn3)C2)c1 (centres undefined) | 31.51 |
| CCc1nnc2ccc(N3CCN(S(=O)(=O)c4ccc(C)s4)CC3)nn12 | -37.47 |
| COc1ncccc1CNC(=O)NCCNC(=O)c1ccco1 | 39.92 |
| COc1ccc2c(c1)C1(CCN(Cc3ccoc3)CC1)N(C)CC2 | -11.19 |
| CCc1nccn1CCCNC(=O)c1cnn(-c2ccccc2OC)c1 | -9.69 |
| CSc1ccc(-c2nc(CN3CCC(NC(C)=O)C3)c(C)o2)cc1 (centres undefined) | 52.77 |
| CCN1CCOC(CNCc2ccc(C)s2)C1 (centres undefined) | -19.02 |
| CCCC(=O)NC1CCCN(Cc2cccs2)C1 (centres undefined) | 53.65 |
| OCC1(O)CCN(Cc2ccc(C3CCCCO3)o2)CC1 (centres undefined) | 61.27 |
| O=C(CCc1ccc(Cl)cc1)N[C@@H]1CC[C@@H](O)[C@@H]1O | -11.3 |
| NC(=O)C1(CCCc2ccccn2)CCCN(CCO)C1 (centres undefined) | -17.3 |
| Cn1cc(-c2csc(N3CCOCC3)n2)cn1 | 13.35 |
| CC(NC(=O)c1ccoc1)C(=O)N(C)Cc1cccc(C(F)(F)F)c1 (centres undefined) | 2.51 |
| CCc1nccn1-c1cncc(C2CCCN2)n1 (centres undefined) | -21.99 |
| Cc1cc(F)ccc1N1CCC(N2C[C@@H](C)[C@@](C)(O)C2)CC1 | 67.28 |
| c1cnc(N2C[C@H]3CCN(CC4CC4)C[C@H]3C2)cn1 | 11.56 |
| CCCC(=O)N1CCC(c2cc3cccnc3c(O)n2)CC1 | 4.48 |

| Compound | INHIBITION [%] |
| --- | --- |
| Cc1nnc(CN(C)CCOc2cccc(Cl)c2)o1 | 70.83 |
| Cc1nsc(C(=O)NCCc2cccs2)n1 | 55.25 |
| Cc1cccc(C2(CNC(C)c3nnc(C)o3)CCCC2)c1 (centres undefined) | 38.96 |
| CC(Cn1cccn1)NC(=O)NCc1cccnc1 (centres undefined) | 61.3 |
| CC(CNC(=O)c1cnccn1)Oc1ccc(F)cc1 (centres undefined) | 52.84 |
| CNC(=O)C1=NOC2(CCN(Cc3nccs3)C2)C1 (centres undefined) | 5.9 |
| CN(C)C(=O)COC[C@]12COC[C@H]1CN(Cc1ccccc1)C2 | 42.18 |
| CC(NC(=O)NCCN1CCCC1)c1nncn1C (centres undefined) | 21.83 |
| O=C(NCC1CCOC1)c1cc(-c2cccc(Cl)c2)[nH]n1 (centres undefined) | 47.03 |
| CC(=O)NCCC1CCCCN1S(=O)(=O)c1cccc(F)c1 (centres undefined) | 50.91 |
| CSCCC(=O)NS(=O)(=O)c1ccc2c(c1)OCCO2 | -14.75 |
| Nc1ncnc2[nH]c(N3CCCCC3)nc12 | -87.36 |
| CC(C)(O)CCc1cccc(C(=O)NCCC2=CSC3=NCCCN23)c1 | 9.51 |
| CC(C)(C)OC(=O)N1CC(CC(=O)NCc2ccsc2)C1 | 2.9 |
| COc1ccc2c(c1)CCCN(C(C)C(=O)NC(N)=O)C2 (centres undefined) | 6.92 |
| CCN(Cc1nc2c(cnn2C)c(=O)[nH]1)c1ccccc1C | -16.3 |
| O=C1N(Cc2ccccn2)C[C@H]2CN(C3CCC3)CCN12 | 52.36 |
| CC1CN(C)c2ccccc2N(C(=O)c2ccc(=O)n(C)c2)C1 (centres undefined) | 15.47 |
| NC(=O)NC1CCN(Cc2ccc3c(c2)CCC3)CC1 | 30.42 |
| COc1ccc(C)cc1-n1cnnc1C1CC(=O)N(C)C1 (centres undefined) | 43.57 |
| O=C(NC[C@H]1OC[C@@H](NCc2ccccc2F)[C@@H]1O)c1ccc(F)cc1 | -13.88 |
| O=C(NCCn1ccnc1)N1CCCC1c1ccncc1 (centres undefined) | 53.33 |
| COCC1CN(C(=O)Nc2cc(Cl)cc(Cl)c2)CCO1 (centres undefined) | 13.12 |

— ChEMBL document CHEMBL4513216, “Probing the Open Global Health Chemical Diversity Library for Multistage-Active Starting Points for Next-Generation Antimalarials” (ACS Infect Dis, 2020)
